Reference: the supplement of paper PMC10037445
Over roughly 2,900 compounds, “NF-kB SEAP reporter activity, fold change vs agonist alone” has its median near 0.99; the highest 2% begin near 2.6. The sample holds the highest values, similar compounds and a random draw of the others, so the mix is not that of the screen.

Experiments:
RAW-Dual [1] = experiment: NF-kB SEAP reporter activity, fold change vs agonist alone; higher = enhanced NF-kB activity; conditions: library stock concentration (final ~1000-fold dilution): 10 mM
Procedure, shortened: (§1)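 Library stock was pin-tooled at 50 nL into 384-well plates of RAW-Dual macrophages (50,000 cells/well, DMEM), followed 1 h later by a PRR agonist, and the cells were kept at 37 °C, 5% CO2. Supernatant collected after 20 hours was read for IRF by QuantiLuc luminescence and for NF-κB by QuantiBlue absorbance at 620 nm. Reporter activity is fold change over agonist-alone wells, and a well counted as cytotoxic when its IncuCyte confluency was below 70% of agonist controls in both mask sets.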

RAW-Dual [2] = experiment: NF-kB SEAP reporter activity, fold change vs agonist alone; cytotoxicity flag (confluency mask): not cytotoxic; higher = enhanced NF-kB activity
Procedure, shortened: as §1

RAW-Dual [3] = experiment: NF-kB SEAP reporter activity, fold change vs agonist alone; cytotoxicity flag (confluency mask): cytotoxic (confluency <70% of control); higher = enhanced NF-kB activity
Procedure, shortened: as §1

[4] = cytotoxicity flag (confluency mask): not cytotoxic, agonist: Imiquimod (TLR7) […]
[5] = cytotoxicity flag (confluency mask): not cytotoxic, agonist: MPLA (TLR4) […]
[6] = agonist: ODN 1826 (TLR9) 0.5 ug/mL
[7] = agonist: Pam2CSK4 (TLR2/6) 0.1 ug/mL
[8] = agonist: Pam3CSK4 (TLR2/1) 0.1 ug/mL

Question: With N#Cc1ccc(COCC2OC(n3c(NCc4ccc(Cl)c(Cl)c4)nc4c(N)ncnc43)C(O)C2O)cc1 (stereo not given) as the compound, how does the “NF-kB SEAP reporter activity” value (RAW-Dual [1]; [4]) read?
Answer: The value was 0.762.

Question: And the “NF-kB SEAP reporter activity” value (RAW-Dual [1]; [5])?
Answer: Its value is 0.966.

Question: N#Cc1ccc(COCC2OC(n3c(NCc4ccc(Cl)c(Cl)c4)nc4c(N)ncnc43)C(O)C2O)cc1 (stereo not given) (library stock concentration (final ~1000-fold dilution): 10 mM) was tested. Which “NF-kB SEAP reporter activity” value (RAW-Dual [2]; agonist: LPS (TLR4) 0.1 ug/mL) did it give?
Answer: The value was 0.934.

Question: And the “NF-kB SEAP reporter activity” value (RAW-Dual [2]; [6])?
Answer: Its value is 1.01.

Question: And the “NF-kB SEAP reporter activity” value (RAW-Dual [2]; [7])?
Answer: Its value is 0.742.

Question: What about the “NF-kB SEAP reporter activity” value (RAW-Dual [2]; [8]) of the same compound?
Answer: The value was 0.944.

Question: With Cc1ccc(NC(=O)Nc2cc(-c3ccccc3-c3nnn[nH]3)ccc2N(CC(C)C)CC(C)C)cc1 as the compound, how does the “NF-kB SEAP reporter activity” value (RAW-Dual [1]; cytotoxicity flag (confluency mask): cytotoxic (confluency <70% of control), agonist: Imiquimod (TLR7) […]) read?
Answer: Its value is 0.81.

Question: What about the “NF-kB SEAP reporter activity” value (RAW-Dual [1]; cytotoxicity flag (confluency mask): cytotoxic (confluency <70% of control), agonist: MPLA (TLR4) […]) of the same compound?
Answer: Its value is 1.25.

Question: How did the “NF-kB SEAP reporter activity” value (RAW-Dual [3]; agonist: LPS (TLR4) 0.1 ug/mL) turn out when Cc1ccc(NC(=O)Nc2cc(-c3ccccc3-c3nnn[nH]3)ccc2N(CC(C)C)CC(C)C)cc1 (library stock concentration (final ~1000-fold dilution): 10 mM) was run?
Answer: Its value is 1.16.

Question: What about the “NF-kB SEAP reporter activity” value (RAW-Dual [3]; [6]) of the same compound?
Answer: Its value is 0.54.

Question: And the “NF-kB SEAP reporter activity” value (RAW-Dual [3]; [7])?
Answer: The value was 0.207.

Question: What about the “NF-kB SEAP reporter activity” value (RAW-Dual [3]; [8]) of the same compound?
Answer: Its value is 0.333.

Question: For COc1ccc(CC(N)C(=O)NC2C(CO)OC(n3cnc4c(N(C)C)ncnc43)C2O)cc1.Cl.Cl (stereo not given), which “NF-kB SEAP reporter activity” value (RAW-Dual [1]; [4]) is on record?
Answer: Its value is 0.438.

Question: And the “NF-kB SEAP reporter activity” value (RAW-Dual [1]; [5])?
Answer: Its value is 1.12.

Question: Which results are given for COc1ccc(CC(N)C(=O)NC2C(CO)OC(n3cnc4c(N(C)C)ncnc43)C2O)cc1.Cl.Cl (stereo not given) (library stock concentration (final ~1000-fold dilution): 10 mM)?
Answer: NF-kB SEAP reporter activity (RAW-Dual [2]; agonist: LPS (TLR4) 0.1 ug/mL): 0.584; NF-kB SEAP reporter activity (RAW-Dual [2]; [6]): 0.469; NF-kB SEAP reporter activity (RAW-Dual [2]; [7]): 0.13; NF-kB SEAP reporter activity (RAW-Dual [2]; [8]): 0.256

Question: For NC(=O)c1cnc2[nH]ccc2c1NC1C2CC3CC1CC(O)(C3)C2 (stereo not given), which “NF-kB SEAP reporter activity” value (RAW-Dual [1]; [4]) is on record?
Answer: Its value is 0.334.

Question: What about the “NF-kB SEAP reporter activity” value (RAW-Dual [1]; [5]) of the same compound?
Answer: Its value is 0.347.

Question: What does the source list for NC(=O)c1cnc2[nH]ccc2c1NC1C2CC3CC1CC(O)(C3)C2 (stereo not given) (library stock concentration (final ~1000-fold dilution): 10 mM)?
Answer: NF-kB SEAP reporter activity (RAW-Dual [2]; agonist: LPS (TLR4) 0.1 ug/mL): 0.305; NF-kB SEAP reporter activity (RAW-Dual [2]; [6]): 0.398; NF-kB SEAP reporter activity (RAW-Dual [2]; [7]): 0.242; NF-kB SEAP reporter activity (RAW-Dual [2]; [8]): 0.31

Question: What does the source list for CC(NC(=Nc1cccc2ncccc12)NC#N)c1ccccc1 (stereo not given)?
Answer: NF-kB SEAP reporter activity (RAW-Dual [1]; [4]): 0.897; NF-kB SEAP reporter activity (RAW-Dual [1]; [5]): 1.12

Question: Which results are given for CC(NC(=O)c1ccccc1N=Cc1c(O)ccc2ccccc12)c1ccccc1 (stereo not given)?
Answer: NF-kB SEAP reporter activity (RAW-Dual [1]; [4]): 1.56; NF-kB SEAP reporter activity (RAW-Dual [1]; [5]): 2.25

Question: CC(NC(=O)c1ccccc1N=Cc1c(O)ccc2ccccc12)c1ccccc1 (stereo not given) (library stock concentration (final ~1000-fold dilution): 10 mM) was tested. Which “NF-kB SEAP reporter activity” value (RAW-Dual [2]; agonist: LPS (TLR4) 0.1 ug/mL) did it give?
Answer: Its value is 5.11.

Question: What about the “NF-kB SEAP reporter activity” value (RAW-Dual [2]; [6]) of the same compound?
Answer: Its value is 1.72.

Question: And the “NF-kB SEAP reporter activity” value (RAW-Dual [2]; [7])?
Answer: The value was 0.843.

Question: What about the “NF-kB SEAP reporter activity” value (RAW-Dual [2]; [8]) of the same compound?
Answer: The value was 1.53.

Question: Which results are given for CC(NC(=O)CCc1nc2ccccc2c(=O)[nH]1)c1ccccc1 (stereo not given)?
Answer: NF-kB SEAP reporter activity (RAW-Dual [1]; [4]): 1.03; NF-kB SEAP reporter activity (RAW-Dual [1]; [5]): 1.03

Question: With CC(NC(=Nc1cccc2ncccc12)NC#N)c1ccccc1 (stereo not given) (library stock concentration (final ~1000-fold dilution): 10 mM) as the compound, how does the “NF-kB SEAP reporter activity” value (RAW-Dual [2]; agonist: LPS (TLR4) 0.1 ug/mL) read?
Answer: The value was 1.34.

Question: And the “NF-kB SEAP reporter activity” value (RAW-Dual [2]; [6])?
Answer: The value was 1.07.

Question: What about the “NF-kB SEAP reporter activity” value (RAW-Dual [2]; [7]) of the same compound?
Answer: The value was 1.13.

Question: What about the “NF-kB SEAP reporter activity” value (RAW-Dual [2]; [8]) of the same compound?
Answer: The value was 1.29.

Question: With CC(C(=O)Nc1cccc(N=Cc2c(O)ccc3ccccc23)c1)c1ccccc1 (stereo not given) as the compound, how does the “NF-kB SEAP reporter activity” value (RAW-Dual [1]; [4]) read?
Answer: Its value is 1.67.

Question: And the “NF-kB SEAP reporter activity” value (RAW-Dual [1]; [5])?
Answer: Its value is 2.34.

Question: Which “NF-kB SEAP reporter activity” value (RAW-Dual [2]; agonist: LPS (TLR4) 0.1 ug/mL) does the source give for CC(C(=O)Nc1cccc(N=Cc2c(O)ccc3ccccc23)c1)c1ccccc1 (stereo not given) (library stock concentration (final ~1000-fold dilution): 10 mM) here?
Answer: The value was 6.64.

Question: What about the “NF-kB SEAP reporter activity” value (RAW-Dual [2]; [6]) of the same compound?
Answer: The value was 2.52.

Question: And the “NF-kB SEAP reporter activity” value (RAW-Dual [2]; [7])?
Answer: The value was 1.5.

Question: And the “NF-kB SEAP reporter activity” value (RAW-Dual [2]; [8])?
Answer: The value was 1.74.

Question: What does the source list for CC(NC(=O)CCc1nc2ccccc2c(=O)[nH]1)c1ccccc1 (stereo not given) (library stock concentration (final ~1000-fold dilution): 10 mM)?
Answer: NF-kB SEAP reporter activity (RAW-Dual [2]; agonist: LPS (TLR4) 0.1 ug/mL): 0.987; NF-kB SEAP reporter activity (RAW-Dual [2]; [6]): 1.32; NF-kB SEAP reporter activity (RAW-Dual [2]; [7]): 0.95; NF-kB SEAP reporter activity (RAW-Dual [2]; [8]): 1.25

Question: What does the source list for CCN1CCN(Cc2ccc(-c3cc4c(NC(C)c5ccccc5)ncnc4[nH]3)cc2)CC1 (stereo not given)?
Answer: NF-kB SEAP reporter activity (RAW-Dual [1]; [4]): 1.59; NF-kB SEAP reporter activity (RAW-Dual [1]; [5]): 0.93
